From PubChem BioAssay AID651724 (National Center for Advancing Translational Sciences (NCATS), 2012) come the findings set out here.

The structures appear in SMILES notation. The whole screen tested about 340,000 compounds, of which about 1,700 (0.5%) were called active. Not shown: some 2% with an inconclusive outcome. Cut-off read from the data, not from the text of the source: active = activity change below about -65%; inconclusive = mostly about -30% to -63%; inactive = weaker than that. For the sample, actives were picked, then their nearest neighbours and some compounds at random.
% is set by controls: 0 for no effect and ±100 for the full control effect.

This test relates to CtBP / adenovirus E1A interaction (AlphaScreen). The experiment in a line: qHTS Assay for Inhibitors of the CtBP/E1A Interaction. To be noted: AlphaScreen GST-E1A/His-CtBP binding, 1536-well; active compounds read low. The text has this:
Carboxyl-terminal binding protein (CtBP) is a co-repressor for many transcription factors. […] Our studies have shown that CtBP is overexpressed in multiple human cancers, including lung, breast, and head and neck cancers. In particular, it is over-expressed in 50% of primary lung cancer and 90% of metastatic lesions. CtBP suppresses epithelial-specific genes as well as genes critical for apoptosis, providing the underlying molecular mechanism for its role in tumorigenesis. […] Based on the above data, we hypothesize that 1) CtBP suppresses the pro-apoptotic and epithelial genes, therefore overexpressed CtBP in human cancer cells increases EMT and cancer survival; 2) decreasing CtBP's function represents a targeted therapy for lung cancer and potentially multiple cancer types. As a co-repressor, CtBP binds to E1A and other transcription factors through a conserved peptide motif to carry out its action. Inhibiting this interaction using small molecules can potentially serve as effective cancer therapeutics.
To this end, we have developed a homogenous AlphaScreen assay targeting the CtBP/E1A interaction. We performed a large scale HTS of the Molecular Libraries Small Molecule Repository (MLSMR) to identify inhibitors of the CtBP/E1A interaction as potential anti-cancer therapeutics. Compounds identified can also be used as chemical probes to better understand the biological functions of CtBP.
NIH Chemical Genomics Center [NCGC]
NIH Molecular Libraries Probe Centers Network [MLPCN]
Assay Submitter (PI): Rui Zhao, University of Colorado Denver
The first step of the 5uL AlphaScreen assay is to dispense assay buffer (50 mM Tris, pH 8.0, 300 mM NaCl, 0.05% BSA, 0.02% Tween 20, 1 mM TCEP) into a Greiner 1536 white solid bottom microtiter plate (789175-F). Five microliters is added to Column 1, 4 uL is added to Column 2 and 3 uL is added to Columns 3 through 48. A 5X protein solution (125 nM GST-E1A protein + 125 nM His-tagged CtBP protein) is mixed and 1 uL is dispensed to Columns 3-48. Using a 1536 pintool, 23 nL of compound is transferred to the assay plate and the plate is incubated with a lid at 37 deg C in the dark for two hours. A solution of 5X AlphaScreen beads is mixed (50 ug/mL Glutathione linked donor beads + Nickel chelated acceptor beads) and 1 uL is dispensed to Columns 2-48. The assay plate is incubated for one hour, with a lid, at 37 deg C in the dark. The plate is read using a Perkin Elmer Envision using an AlphaScreen protocol.
On the technique in general: In qHTS, concentration-response curves come from the screen itself.
As to `CCc1cc(=O)oc2c(C)c(OCC(=O)NCCN3CCOCC3)ccc12`, the activity change is -6.07% (inactive).
With `CN(Cc1cn(Cc2ccc(C(F)(F)F)cc2)nn1)C1CN(Cc2cn(Cc3ccc(C(F)(F)F)cc3)nn2)S(=O)(=O)C1` (configuration not stated), the activity change is 3.64% (inactive).
As to `Cc1cc(Cl)ccc1-c1nc(NCCN(C)C)nc2ccsc12`, the activity change is -3.67% (inactive).
Take `CCCCCc1c(-c2cccc(Br)c2)ncn1CCc1ccccc1OC`: the activity change is -0.685% (inactive).
As for `CC(C)Sc1ncnc2c1cnn2-c1ccccc1`, the figure is 0.575% (inactive).
With `CC1CCN(S(=O)(=O)c2nnc(NC(=O)COc3ccccc3F)s2)CC1`, the activity change was 1.46% (inactive).
`CC(C)Nc1ncnc2c1ncn2[C@H]1CN(Cc2ccncc2)C[C@@H](CO)O1`: the activity change is 4.17% (inactive).
The result for `O=C1c2ccccc2C(=O)c2c1cccc2N1CCN(Cc2ccccc2)CC1` reads -94.4% (active).
`Cc1c2cnn(CC(=O)NCc3ccccn3)c(=O)c2c(C)n1Cc1ccc(Cl)cc1`: the activity change is -67.4% (active).
As for `COCOc1cccc(CN2CCC(C)(Oc3ccc(SC)cc3)C2)c1` (configuration not stated), the activity change was -22.6% (inactive).
For the molecule `Cc1ccc(S(=O)(=O)CC(=O)Nc2c(C)n(C)n(-c3ccccc3)c2=O)cc1`, the activity change was -13.1% (inactive).
`Cc1nc2c(OCc3ccc(Cl)cc3Cl)cccn2c1N(C)CC1CC1`: the activity change was -25.5% (inactive).
Take `CCCCC(=O)NC(c1ccc(OC)c(OC)c1)c1ccc2cccnc2c1O` (configuration not stated): the activity change was -94.2% (active).
`CCCCCCCN=C(C)c1ccccc1O`: the activity change was 2.02% (inactive).
With `COc1cccc(-c2cnc3c(NC(C)=O)cc(-c4cc(F)ccc4OC)cn23)c1`, the activity change is -20.8% (inactive).
For `O=C(NC1CCCCC1)C(c1cc2ccccc2o1)n1c(=O)c(-c2ccco2)nc2ccccc21` (configuration not stated), the activity change is 6.62% (inactive).
Turning to `CCc1nc2c(OCc3ccc(C(=O)OC)cc3)cccn2c1N(C)C(=O)C(C)C`, the activity change was 0.85% (inactive).
As for `CC(C)NC(=O)C1(C)CCCCCN1C(=O)c1ccc(-c2ccccc2)cc1` (configuration not stated), the activity change is -11.1% (inactive).
Turning to `CCOC(=O)N1CCN(C(c2cccnc2)c2ccc3cccnc3c2O)CC1` (configuration not stated), the activity change is -91.9% (active).
In the case of `O=C(COc1ccccc1F)Nc1nc(-c2ccccn2)cs1`, the activity change was -89% (active).
For `COC(=O)c1ccccc1N=NNc1ccc([N+](=O)[O-])cc1`, the activity change was -2.76% (inactive).
For the molecule `C[C@@H]1CN([C@@H](C)CO)C(=O)CCCn2nncc2CO[C@H]1CN(C)C(=O)Nc1ccc(C(F)(F)F)cc1`, the activity change was -18.9% (inactive).
Take `Cc1ccc(CN2CCN(c3ncccn3)CC2)c(C)c1`: the activity change is -0.239% (inactive).
In the case of `CSCCC(NC(=O)c1ccco1)C(=O)Nc1cc(C)ccn1` (configuration not stated), the activity change is 0.873% (inactive).
Consider `Cc1ccc(NC(=O)CSc2nnc(CNC(=O)c3ccccc3F)o2)cc1Cl`, for which the activity change was -15.1% (inactive).
As to `CC1(C)OC(=O)C2=C(C[C@@H](C3CC3)O[C@H]2CCc2cccc(Cl)c2)O1`, the activity change was 11.1% (inactive).
The result for `COc1ccc(C=C2CCC3C(CCCC34OCCO4)C2=O)cc1` (configuration not stated) reads -0.25% (inactive); that for `O=C(NCc1cccnc1)c1cc(C2CCCN(C(=O)CCCc3ccccc3)C2)on1` (configuration not stated), 0.406% (inactive); that for `Cc1cccc(C(=O)C(O)(c2ccccc2)C2CCCCC2=O)c1` (configuration not stated), 3.76% (inactive).
As for `CC(C)n1ncc2c(C(=O)N3CCN(Cc4cccs4)CC3)cc(C3CC3)nc21`, the figure is -9.59% (inactive); as for `Cc1cc(C(=O)N/N=C/c2cc([N+](=O)[O-])cc(C)c2O)n[nH]1`, -87.9% (active).
For `S=c1[nH]nc(-c2cccs2)n1/N=C/c1cccs1`, the activity change was 0% (inactive).
Consider `COc1cncc(-c2cnc3sc(NCCc4ccccn4)nn23)c1`, for which the activity change was -68.3% (active).
Turning to `OC(c1ccccc1)c1nc(/C=C/c2ccc(C(F)(F)F)cc2)cs1` (configuration not stated), the activity change is 7.85% (inactive).
Take `O=C(CSc1nc2cccc(F)c2c(=O)n1-c1ccccc1)Nc1ccc2c(c1)CCC2`: the activity change is 8.09% (inactive).
As for `O=C(CSc1nnc(-c2ccncc2)o1)Nc1cccc(Cl)c1`, the figure is 6.8% (inactive); as for `O=C(N/N=C/c1cc([N+](=O)[O-])ccc1O)/C(=C\c1cccs1)NC(=O)c1ccccc1`, -94.1% (active); as for `COc1ccc(CC(N)c2csc(NC(=O)Nc3ccc(C(C)C)cc3)n2)cc1` (configuration not stated), -13.2% (inactive).
As to `Cc1cc(Br)cn2c(Cc3ccccc3C(F)(F)F)c(C3CCCCC3)nc12`, the activity change is -6.97% (inactive).
On to `Cc1nn(Cc2ccc(Cl)cc2)c(Cl)c1/C=N/NC(=O)c1cccnc1`, for which the activity change is -0.89% (inactive).
For `Cc1ccc(C(=O)O)cc1NC(=O)c1ccc(Cn2nc(C)c(Cl)c2C)o1`, the activity change is 0% (inactive).
For the molecule `Cc1ccc(S(=O)(=O)NC2CCCCCC2)cc1`, the activity change was 10.7% (inactive).
With `CCC(C(=O)OCCN(CC)CC)c1ccccc1` (configuration not stated), the activity change was -0.583% (inactive).
On to `NC(=O)NC(CC(=O)NNC(=O)c1ccccn1)c1ccc(Cl)cc1` (configuration not stated), for which the activity change was -76% (active).
Turning to `COc1ccc(NC(=O)CCC(=O)Nc2cc(OC)c(NC(=O)c3ccco3)cc2OC)c(OC)c1`, the activity change is -87.4% (active).
Consider `O=C(/C=C/c1ccccc1)Oc1coc(CSc2ncccn2)cc1=O`, for which the activity change was -92.2% (active).
`COc1ccc(CCNS(=O)(=O)c2cccc3cccnc23)cc1OC`: the activity change is -9.76% (inactive).
As for `C[C@H]1CN([C@@H](C)CO)S(=O)(=O)c2ccc(Br)cc2O[C@H]1CN(C)C(=O)c1cnccn1`, the figure is 0.784% (inactive); as for `Cc1nnc(N/N=C/C2CC=CCC2)[nH]c1=O` (configuration not stated), -19.9% (inactive); as for `COc1ccc(CCn2c(=N)c(C(=O)NCc3ccco3)cc3c(=O)n4cccc(C)c4nc32)cc1`, -81.7% (active).
`COc1ccc(NC(=O)CCCNC(=O)Cn2cnc3sc4c(c3c2=O)CCCC4)cc1OC`: the activity change was 20.4% (inactive).
The result for `Cc1c(Cl)c([N+](=O)[O-])nn1Cc1ccc(C(=O)N/N=C\c2cc(Cl)ccc2O)o1` reads -70.3% (active).
As for `CCC(CC)C(C(=O)NC1CCCC1)N1CCN(c2cc(C)nc3ccccc23)CC1` (configuration not stated), the figure is 3.39% (inactive); as for `CCCCc1c(-c2ccc(Br)cc2)ncn1CCc1ccccc1OC`, -11.3% (inactive).
Turning to `Cc1onc(-c2ccccc2)c1-c1nnc(COC(=O)c2ccc(N(C)C)cc2)o1`, the activity change was 2.13% (inactive).
As to `O=C(NCc1ccc(F)cc1)c1cc(C2CCCCN2C(=O)c2cccs2)on1` (configuration not stated), the activity change was 4.5% (inactive).
On to `CCN(CC)CCCN=Cc1c(O)n(-c2ccc(C)cc2)c(=O)c2ccccc12`, for which the activity change was -3% (inactive).
